Measured values reported in PubChem BioAssay (NCATS).
Values joined by “and” are separate entries in the source; they are usually repeats but may differ in a detail not shown here. Equal values may be shown once. Inconclusive results are not listed. Some structures have more than one record in an assay (separate samples or runs), and their calls can disagree. Active and inactive are the calls of the source. Calls follow the shape of the dose curve; as a rule, active = well fitted curve in the direction sought with a large enough effect; inconclusive = small, poorly fitted or top-dose-only effect, or another doubt; inactive = no such curve, though single readings can be large; an effect the other way counts as inactive or inconclusive.

Tests used:
[1] = system: KB-3-1; assay: Cytotoxic Profiling of Annotated Libraries Using Quantitative High-Throughput Screening (AID 1296008); conditions: Five cell lines viability, CellTiter-Glo ATP luminescence, 48-72 h; max response: hits give low values; also: nearly all actives have a fitted effect of over 60% in size; also: potency is read from the fitted curve at half-maximal effect
How it was run: (§1)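 Compounds were pin-transferred onto cells and incubated 48 or 72 hr at 37 degree Celsius, 95% humidity. CellTiter-Glo was added, plates sat 10 min at room temperature, then ATP-coupled luminescence was imaged as the viability read-out.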

[2] = system: NIH3T3; assay: as above; conditions: Five cell lines viability, CellTiter-Glo ATP luminescence, 48-72 h; max response: hits give low values
How it was run: as §1

[3] = system: CRL-7250; assay: qHTS assay to identify novel small-molecules to repurpose for Merkel cell carcinoma treatment (AID 1296009); conditions: MCC and control cell lines, CellTiter-Glo viability, 72 h; at 44.8 µM (top of the series) unless noted; also: nearly all actives have a fitted effect of over 60% in size
How it was run: (§2)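 Cells exposed to NPC (8-point) and MIPE (11-point) compound dilutions for 72 hr at 37 degree celsius; viability read by CellTiter-Glo luminescence, normalized to no-cell and DMSO in-plate controls.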

[4] = system: MCC-13; assay: as above; conditions: MCC and control cell lines, CellTiter-Glo viability, 72 h; series mostly up to 46 µM
How it was run: as §2

[5] = system: MCC-26; assay: as above; conditions: MCC and control cell lines, CellTiter-Glo viability, 72 h; series mostly up to 46 µM
How it was run: as §2

[6] = system: MKL-1; assay: as above; conditions: MCC and control cell lines, CellTiter-Glo viability, 72 h; series mostly up to 46 µM
How it was run: as §2

[7] = system: UISO; assay: as above; conditions: MCC and control cell lines, CellTiter-Glo viability, 72 h; series mostly up to 46 µM
How it was run: as §2

[8] = system: C33A; assay: Primary qHTS to identify gynecologic anti-cancer compounds using libraries of approved drugs and bioactive compounds (AID 1345084); conditions: Gynecologic cancer cell panel viability, ATPlite luminescence, 48 h; series mostly up to 57.5 µM; also: nearly all actives have a fitted effect of over 55% in size
How it was run: (§3)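 48 h compound exposure at 37 C, 5% CO2; five-point qHTS. ATPlite luminescence readout of cell ATP.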

[9] = system: CAOV3; assay: as above; conditions: Gynecologic cancer cell panel viability, ATPlite luminescence, 48 h; series mostly up to 57.5 µM
How it was run: as §3

[10] = system: CASKI; assay: as above; conditions: Gynecologic cancer cell panel viability, ATPlite luminescence, 48 h; series mostly up to 57.5 µM
How it was run: as §3

[11] = system: Es-2; assay: as above; conditions: Gynecologic cancer cell panel viability, ATPlite luminescence, 48 h; series mostly up to 57.5 µM
How it was run: as §3

[12] = system: HeLa; assay: as above; conditions: Gynecologic cancer cell panel viability, ATPlite luminescence, 48 h; series mostly up to 57.5 µM
How it was run: as §3

[13] = system: Hek293T; assay: as above; conditions: Gynecologic cancer cell panel viability, ATPlite luminescence, 48 h, control line for the selectivity index; series mostly up to 57.5 µM
How it was run: as §3

[14] = system: JEG-3; assay: as above; conditions: Gynecologic cancer cell panel viability, ATPlite luminescence, 48 h; series mostly up to 57.5 µM
How it was run: as §3

[15] = system: OV90; assay: as above; conditions: Gynecologic cancer cell panel viability, ATPlite luminescence, 48 h; series mostly up to 57.5 µM
How it was run: as §3

[16] = system: HACAT; assay: qHTS assay to identify novel small-molecules to repurpose for Merkel cell carcinoma treatment (AID 1296009); conditions: MCC and control cell lines, CellTiter-Glo viability, 72 h; also: nearly all actives have a fitted effect of over 60% in size
How it was run: as §2

[17] = system: HEK293T; assay: as above; conditions: MCC and control cell lines, CellTiter-Glo viability, 72 h; at 44.8 µM (top of the series) unless noted
How it was run: as §2

[18] = system: MKL-2; assay: as above; conditions: MCC and control cell lines, CellTiter-Glo viability, 72 h; series mostly up to 46 µM
How it was run: as §2

[19] = system: WaGa; assay: as above; conditions: MCC and control cell lines, CellTiter-Glo viability, 72 h; series mostly up to 46 µM
How it was run: as §2

[20] = system: NIH3T3; assay: as above; conditions: MCC and control cell lines, CellTiter-Glo viability, 72 h; at 44.8 µM (top of the series) unless noted
How it was run: as §2

[21] = at 44.8 µM (top of the series) unless noted
% is scaled to controls: 0 for no effect and ±100 for the full control effect.

CC(=O)OCC1=C(C(=O)O)N2C(=O)[C@@H](N)[C@H]2SC1
inactive: max response [1] -19.8% | outcome [1] | max response [2] 1.92% and 4.65% | outcome [3] | outcome [4] | Potency [5] | Potency [6] | Potency [7] | Potency [8] | outcome [9] | outcome [10] | Potency [11] | Potency [12] | outcome [13] | outcome [14] | Potency [15]

Oc1ccc(Cl)cc1
inactive: max response [1] -9.29% | max response [2] 0.545% | outcome [16, 21] | outcome [17] | outcome [4] | Potency [5] | Potency [6] | Potency [18] | Potency [7] | Potency [19] | Potency [8] | outcome [9] | outcome [10] | Potency [11] | Potency [12] | outcome [13] | outcome [14] | Potency [15]

CC(NC(C)(C)C)C(=O)c1cccc(Cl)c1 (stereo unspecified)
inactive: max response [1] -3.99% and 2.03% and 8.68% | max response [2] -22.3% and 1.31% | outcome [2] | outcome [3] | outcome [16, 21] | outcome [17] | outcome [4] | Potency [5] | Potency [6] | Potency [18] | outcome [20] | Potency [7] | Potency [19] | Potency [8] | outcome [9] | outcome [10] | Potency [11] | Potency [12] | outcome [13] | outcome [14] | Potency [15]

CN1C[C@H](C(=O)N[C@]2(C)O[C@@]3(O)[C@@H]4CCCN4C(=O)[C@H](Cc4ccccc4)N3C2=O)C=C2c3cccc4[nH]cc(c34)C[C@H]21
inactive: max response [1] -3.72%

COC(=O)[C@@H](N)CCCN/C(N)=N/[N+](=O)[O-]
inactive: max response [1] -3.97% | max response [2] 1.98% | outcome [3] | outcome [17] | outcome [4] | Potency [5] | Potency [6] | Potency [18] | Potency [7] | Potency [19] | Potency [8] | outcome [10] | Potency [11] | Potency [12] | outcome [13] | outcome [14] | Potency [15]

C=CCN1C[C@H](C)N([C@H](c2ccc(C(=O)N(CC)CC)cc2)c2cccc(OC)c2)C[C@H]1C
inactive: max response [1] 2.69% | outcome [1] | max response [2] -0.106% and 4.66% | outcome [3] | outcome ([16]; at 9.27 µM (top of the series)) | outcome ([16]; at 44.8 µM (top of the series)) | outcome [4] | Potency [5] | Potency [6] | Potency [18] | Potency [7] | Potency [19] | Potency [8] | outcome [10] | Potency [11] | Potency [12] | outcome [13] | outcome [14] | Potency [15]

COP(=S)(OC)Oc1cc(Cl)c(Cl)cc1Cl
active: Potency [1] 146 nM
inactive: max response [1] -14.4% | max response [2] -6.48% | outcome [4] | Potency [5] | Potency [6] | Potency [7] | Potency [19] | Potency [8] | outcome [10] | Potency [11] | Potency [12] | outcome [13] | outcome [14] | Potency [15]

O=C1OC(c2ccc(O)c(S(=O)(=O)O)c2)(c2ccc(O)c(S(=O)(=O)O)c2)c2c(Br)c(Br)c(Br)c(Br)c21
inactive: max response [1] 10.3% | outcome [2] | outcome [16, 21] | outcome [17] | outcome [4] | Potency [5] | Potency [6] | Potency [18] | outcome [20] | Potency [7] | Potency [19] | Potency [8] | outcome [10] | Potency [11] | Potency [12] | outcome [13] | outcome [14] | Potency [15]

Cc1nnc2n1-c1ccc(Cl)cc1C(c1ccccc1)=NC2
inactive: max response [1] -2.21%

CC(C)(C)NCC(O)c1cc(Cl)c(N)c(C(F)(F)F)c1 (stereo unspecified)
inactive: max response [1] 5.51% | outcome [2] | outcome [3] | outcome [17] | outcome [4] | Potency [6] | Potency [18] | outcome [20] | Potency [7] | Potency [19] | Potency [8] | outcome [9] | outcome [10] | Potency [11] | Potency [12] | outcome [13] | outcome [14] | Potency [15]

NNc1ccccc1
inactive: max response [1] -8.39% | max response [2] 4.99% | outcome [3] | outcome [4] | Potency [6] | Potency [18] | Potency [19] | Potency [8] | outcome [9] | outcome [10] | Potency [11] | Potency [12] | outcome [13] | outcome [14] | Potency [15]

CN1CC[C@]23c4c5ccc(O)c4O[C@H]2[C@@H](O)CC[C@H]3[C@H]1C5
inactive: max response [1] -2.83% | max response [2] 0.466% | outcome [3] inactive [at 92 µM] | outcome [16, 21] inactive [at 92 µM] | outcome [4] | Potency [6] | Potency [18] | Potency [7] | Potency [19] | Potency [8] | outcome [9] | outcome [10] | Potency [11] | Potency [12] | outcome [13] | outcome [14] | Potency [15]
